The subject of experiment [1] is thyroid hormone receptor (rat, GH3 cells). The experiment is described as follows: qHTS assay to identify small molecule agonists of the thyroid receptor (TR) signaling pathway (AID 743066). Note: potency is the fitted concentration of half-maximal effect. For orientation: Quantitative high-throughput screening tests each substance at several concentrations.
Experiment [2] can be described thus: qHTS assay to identify small molecule antagonists of the estrogen receptor alpha (ER-alpha) signaling pathway - cell viability counter screen (AID 743074).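 Note: HEK293 cells carrying ER-alpha-UAS-bla reporter stimulated with 17beta-estradiol; nearly all actives have a fitted effect of over 45% in size.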
Experiment [3] is described as follows: qHTS assay to identify small molecule antagonists of the estrogen receptor alpha (ER-alpha) signaling pathway using the BG1 cell line - cell viability counter screen (AID 743081; active = well fitted curve in the direction sought with a large enough effect in the repeat runs; inconclusive = weak or mixed curves; inactive = no such curve, though single readings can be large; an effect the other way counts as inactive or inconclusive;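 note: compound given together with 17beta-estradiol as the ER stimulus; nearly all actives have a fitted effect of over 45% in size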; note: potency is the fitted concentration of half-maximal effect).
In the next experiment the target is Aromatase (Homo sapiens) (UniProt P11511). The experiment in a line: qHTS assay to identify aromatase inhibitors (AID 743083; active = well fitted curve in the direction sought with a large enough effect in the repeat runs; inconclusive = weak or mixed curves; inactive = no such curve, though single readings can be large; an effect the other way counts as inactive or inconclusive; note: nearly all actives have a fitted effect of over 55% in size).
Aromatase (Homo sapiens), sequence (P11511 whole entry, looked up): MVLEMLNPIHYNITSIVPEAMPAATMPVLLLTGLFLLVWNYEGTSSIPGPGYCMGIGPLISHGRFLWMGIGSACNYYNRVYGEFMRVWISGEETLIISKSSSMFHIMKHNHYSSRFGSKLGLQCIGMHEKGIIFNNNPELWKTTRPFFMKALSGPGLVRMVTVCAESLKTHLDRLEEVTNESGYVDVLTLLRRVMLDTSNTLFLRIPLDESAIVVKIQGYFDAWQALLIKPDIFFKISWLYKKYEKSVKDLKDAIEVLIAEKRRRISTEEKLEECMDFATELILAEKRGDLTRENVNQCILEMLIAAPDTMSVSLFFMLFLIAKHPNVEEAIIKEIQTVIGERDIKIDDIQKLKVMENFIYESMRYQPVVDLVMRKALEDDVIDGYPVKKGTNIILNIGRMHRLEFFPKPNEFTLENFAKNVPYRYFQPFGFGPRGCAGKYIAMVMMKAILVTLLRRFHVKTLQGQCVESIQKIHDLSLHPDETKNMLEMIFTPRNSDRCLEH
For experiment [4], the target named is Estrogen receptor (Homo sapiens) (UniProt P03372). The experiment is described as follows: qHTS assay to identify small molecule antagonists of the estrogen receptor alpha (ER-alpha) signaling pathway (AID 743069; active = well fitted curve in the direction sought with a large enough effect in the signal ratio in the repeat runs, not every such curve was filed as active; inconclusive = weak or mixed curves, or effect the other way; inactive = no such curve, though single readings can be large or run the other way; the % refers to the signal ratio). The essentials: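 Reporter cells (ER-alpha-bla, HEK293 background) are conditioned overnight in stripped-serum medium (2% charcoal-stripped FBS). Compound and 17beta-estradiol exposure runs 18 hr at 37C, 5% CO2.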
Estrogen receptor (Homo sapiens), sequence (P03372 whole entry, looked up): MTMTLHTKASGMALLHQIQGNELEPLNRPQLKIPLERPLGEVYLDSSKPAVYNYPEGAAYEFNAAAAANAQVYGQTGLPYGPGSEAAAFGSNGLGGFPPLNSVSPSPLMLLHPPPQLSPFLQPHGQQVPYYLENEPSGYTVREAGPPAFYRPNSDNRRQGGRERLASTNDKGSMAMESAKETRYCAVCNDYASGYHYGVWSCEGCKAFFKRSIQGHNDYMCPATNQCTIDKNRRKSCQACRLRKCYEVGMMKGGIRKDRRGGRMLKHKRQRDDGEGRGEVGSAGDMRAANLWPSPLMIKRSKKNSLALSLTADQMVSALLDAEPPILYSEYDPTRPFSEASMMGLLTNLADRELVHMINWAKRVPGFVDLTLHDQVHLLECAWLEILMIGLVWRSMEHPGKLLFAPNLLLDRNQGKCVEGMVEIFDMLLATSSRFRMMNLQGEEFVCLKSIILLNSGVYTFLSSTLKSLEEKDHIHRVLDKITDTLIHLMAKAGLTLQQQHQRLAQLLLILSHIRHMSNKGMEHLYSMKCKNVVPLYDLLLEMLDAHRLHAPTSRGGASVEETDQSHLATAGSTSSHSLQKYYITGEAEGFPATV

Experiment [5] shares this target. The experiment is described as follows: qHTS assay to identify small molecule agonists of the estrogen receptor alpha (ER-alpha) signaling pathway (AID 743075).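 Note: HEK293 GripTite cells with ER-alpha and UAS-driven beta-lactamase reporter.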 Note: potency is the fitted concentration of half-maximal effect.
Experiment [6] shares this target. The experiment is described as follows: qHTS assay to identify small molecule agonists of the estrogen receptor alpha (ER-alpha) signaling pathway using the BG1 cell line (AID 743079; active = well fitted curve in the direction sought with a large enough effect in the repeat runs; inconclusive = weak or mixed curves; inactive = no such curve, though single readings can be large; an effect the other way counts as inactive or inconclusive; note: nearly all actives have a fitted effect of over 20% in size; note: potency is the fitted concentration of half-maximal effect). The following applies: BG1Luc4E2 cells, ERE-luciferase agonist, 22 h; activation: at 70.3 µM (top of the series).
Experiment [7] in a line: qHTS assay to identify small molecule antagonists of the estrogen receptor alpha (ER-alpha) signaling pathway using the BG1 cell line (AID 743080).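 Note: BG1 cells stimulated with 17beta-estradiol alongside compound; nearly all actives have a fitted effect of over 25% in size.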 Note: potency is the fitted concentration of half-maximal effect. The essentials: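 Quantitative HTS on the Tox21 10K library: BG1 cells with endogenous ER-alpha and ERE-luciferase reporter, 17beta-estradiol stimulation, 21.5 h compound exposure, luminescence endpoint with parallel fluorescence cytotoxicity counter-read.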

Structures are written as SMILES. Active and inactive are the calls of the source. Unless noted, calls come from the whole dose curve. Positions of bridges follow the written chain, without caps; N, C: chain ends. Non-standard residues stand in square brackets, D forms with d. Residues, ends and D or L forms follow the SMILES beside them. ξ: configuration not given here. *: point of attachment. d(aThr) = C[C@@H](O)[C@@H](N)C(=O)O; ξThr(3R) = C[C@@H](O)C(N)C(=O)O; X3 = CC[C@@H](C)CCCCC(=O)*; dDab = NCC[C@@H](N)C(=O)O

Take `Oc1cc(O)cc(O)c1`: the Potency entry (in experiment [1]; in experiment [2]; in experiment [3]; in the experiment with Aromatase (Homo sapiens)) was “inactive” in each case.

Consider `COc1cc(Br)c(C[N+]2(CCOCCC3CCC4CC3C4(C)C)CCOCC2)cc1OC` (configuration not stated), for which the Potency entry in experiment [4], in experiment [2], in experiment [5], in experiment [6], in experiment [7] and in experiment [3] was “inactive” in each case.

As to `CC(=C\c1ccccc1)/C=C1/SC(=S)N(CC(=O)O)C1=O`, the Potency entry in experiment [1], in experiment [4], in experiment [2], in experiment [5], in experiment [6] and in experiment [7] was “inactive” in each case. Moreover, the Potency result in the experiment with Aromatase (Homo sapiens) is “inactive”. Besides, the Potency in experiment [3] is 29.8 µM (active).

Turning to `CC[C@@H](C)CCCCC(=O)N[C@H](CCN)C(=O)N[C@@H](C(=O)N[C@H](CCN)C(=O)N[C@@H]1CCNC(=O)C([C@@H](C)O)NC(=O)[C@@H](CCN)NC(=O)[C@@H](CCN)NC(=O)[C@@H](CC(C)C)NC(=O)[C@@H](Cc2ccccc2)NC(=O)[C@@H](CCN)NC1=O)[C@@H](C)O` (stereo partly drawn) (X3-[dDab][d(aThr)][dDab][dDab][dDab][dF][dL][dDab][dDab][ξThr(3R)]; lactam 4-C), the Potency entry (in experiment [1]; in experiment [2]; in experiment [3]; with Aromatase (Homo sapiens)) was “inactive” each time.

In the case of `CCCCC(=O)N(Cc1ccc(-c2ccccc2-c2nn[nH]n2)cc1)[C@@H](C(=O)O)C(C)C`, the Potency entry in experiment [4], in experiment [2], in experiment [5], in experiment [6], in experiment [7] and in experiment [3] was “inactive” in each case. Besides, in the experiment with Aromatase (Homo sapiens), the Potency result was “inactive”.

Turning to `O=C(CCCN1CCC(C(=O)c2ccc(F)cc2)CC1)c1ccc(F)cc1`, the Potency entry in experiment [1], in experiment [4], in experiment [2], in experiment [5], in experiment [6] and in experiment [7] was “inactive” each time. In addition, the Potency entry (in experiment [3]; with Aromatase (Homo sapiens)) was “inactive” in each case.

Regarding `CC1(C)S[C@@H]2[C@H](NC(=O)C(C(=O)O)c3ccsc3)C(=O)N2[C@H]1C(=O)O` (some centres not stated), the Potency result in experiment [4], in experiment [2], in experiment [5], in experiment [6], in experiment [7] and in experiment [3] was “inactive” throughout. For the same molecule, in the experiment with Aromatase (Homo sapiens), the Potency result is “inactive”.

`Cc1cc(-n2c(=O)[nH]c(=O)n(C)c2=O)ccc1Oc1ccc(S(=O)(=O)C(F)(F)F)cc1`: the Potency in experiment [1] was 9.44 µM (active). The Potency result (in experiment [5]; in experiment [3]; in the experiment with Aromatase (Homo sapiens)) was “inactive” in each case.

`CCC(Cc1c(I)cc(I)c(O)c1I)C(=O)O` (configuration not stated): the Potency result (in experiment [1]; in experiment [4]; in experiment [2]; in experiment [7]; in experiment [3]; with Aromatase (Homo sapiens)) was “inactive” throughout.

For the molecule `CC(/C=C/C=C(\C)C(=O)O[C@@H]1O[C@H](CO[C@@H]2O[C@H](CO)[C@@H](O)[C@H](O)[C@H]2O)[C@@H](O)[C@H](O)[C@H]1O)=C\C=C\C=C(C)\C=C\C=C(/C)C(=O)O[C@@H]1O[C@H](CO[C@@H]2O[C@H](CO)[C@@H](O)[C@H](O)[C@H]2O)[C@@H](O)[C@H](O)[C@H]1O`, the Potency entry in experiment [1], in experiment [2] and in experiment [3] was “inactive” each time.

Turning to `COC(=O)CCC(=O)CN`, the Potency result in experiment [4], in experiment [2], in experiment [5], in experiment [6], in experiment [7] and in experiment [3] was “inactive” in each case. The Potency entry in the experiment with Aromatase (Homo sapiens) is “inactive”.

On to `CCCCCCCCCCCC(=O)N(CCO)CCO`, for which the Potency result in experiment [1], in experiment [2], in experiment [5], in experiment [6], in experiment [7] and in experiment [3] was “inactive” in each case. The Potency entry with Aromatase (Homo sapiens) is “inactive”.

On to `C[C@]12CCC(=O)C[C@@H]1CC[C@@H]1[C@@H]2CC[C@]2(C)C=CC[C@@H]12`, for which the Potency entry (in experiment [1]; in experiment [2]; in experiment [7]; in experiment [3]; in the experiment with Aromatase (Homo sapiens)) was “inactive” each time. Also, the Potency in experiment [5] is 8.49 µM [inconclusive] (active); in experiment [6], 11.9 µM (active).

As to `COc1ccc(CCNCC(O)COc2cccc(C)c2)cc1OC` (configuration not stated), the Potency result in experiment [1], in experiment [4], in experiment [2], in experiment [5], in experiment [6] and in experiment [7] was “inactive” in each case. Moreover, the Potency entry (in experiment [3]; with Aromatase (Homo sapiens)) was “inactive” in each case.

`NC[C@@H]1O[C@H](O[C@H]2[C@@H](O)[C@H](O[C@@H]3[C@@H](O)[C@H](N)C[C@H](N)[C@H]3O[C@H]3O[C@H](CN)[C@@H](O)[C@H](O)[C@H]3N)O[C@@H]2CO)[C@H](N)[C@@H](O)[C@@H]1O`: the Potency entry in experiment [4], in experiment [2], in experiment [5], in experiment [6], in experiment [7] and in experiment [3] was “inactive” in each case. Further, the Potency result with Aromatase (Homo sapiens) was “inactive”.

Turning to `CC(CN(C)C)CN1c2ccccc2S(=O)(=O)c2ccccc21` (configuration not stated), the Potency result in experiment [1], in experiment [4], in experiment [2], in experiment [5], in experiment [6] and in experiment [7] was “inactive” each time. In addition, the Potency entry with Aromatase (Homo sapiens) is “inactive”.

`CO[C@@H]1[C@@H](O[C@@H]2O[C@H](C)[C@@H](O[C@H]3C[C@@](C)(O)[C@@H](O)[C@H](C)O3)[C@H](N(C)C)[C@H]2O)[C@@H](CC=O)C[C@@H](C)[C@@H](O[C@@H]2CC[C@H](N(C)C)[C@@H](C)O2)/C=C/C=C/C[C@@H](C)OC(=O)C[C@H]1O`: the Potency entry in experiment [4], in experiment [2], in experiment [5], in experiment [6], in experiment [7] and in experiment [3] was “inactive” each time. For the same molecule, the Potency result with Aromatase (Homo sapiens) is “inactive”.

As to `CC(C)(C)NCC(O)c1ccc(O)c(CO)n1` (configuration not stated), the Potency entry in experiment [1], in experiment [2] and in experiment [3] was “inactive” throughout.

For `CN1C(=O)CN2CCc3ccccc3C2c2cc(Cl)ccc21` (configuration not stated), the Potency result (in experiment [4]; in experiment [2]; in experiment [5]; in experiment [6]; in experiment [3]; with Aromatase (Homo sapiens)) was “inactive” each time. Moreover, the Potency in experiment [7] was 21.1 µM (active).

The values above are taken from PubChem BioAssay (Tox21).
